In the library only some 2.5% were active in any assay of this set; here they are far more common.
Cruzain Triton – inhibitors of Trypanosoma cruzi cruzain with detergent | P25779 | purified cruzain, Z-FR-AMC fluorescence, 0.01% Triton | Potency, µM, for the others: max response, negative = inhibition, usual class: inhibitors | 200,000 compounds, 0.43% hits | AID 1478;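 note: plate controls were neutral wells for no effect and buffer without enzyme for full effect; nearly all actives have a fitted effect of over 40% in size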
Target sequence (P25779 123-467 limits assumed): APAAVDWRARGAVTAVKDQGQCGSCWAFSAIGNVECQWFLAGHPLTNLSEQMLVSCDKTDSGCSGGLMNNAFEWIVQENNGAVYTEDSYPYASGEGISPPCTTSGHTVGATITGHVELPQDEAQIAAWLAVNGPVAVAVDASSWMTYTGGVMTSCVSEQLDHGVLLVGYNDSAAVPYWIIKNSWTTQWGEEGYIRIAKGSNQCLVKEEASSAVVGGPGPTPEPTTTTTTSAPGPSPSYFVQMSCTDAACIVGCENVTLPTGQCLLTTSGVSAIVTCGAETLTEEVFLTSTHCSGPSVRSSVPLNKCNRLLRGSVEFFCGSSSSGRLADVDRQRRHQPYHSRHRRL
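Read-out: AMC fluorescence (360 nm excitation, 450 nm emission), four reads over 2 min, first-to-third difference used. Conditions: cruzain 1.5 nM, Z-FR-AMC 2 uM, pH 5.5 acetate, 5 mM DTT, 0.01% Triton X-100.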
Cruzain inh noDet – cruzain (T. cruzi) inhibition without detergent; P25779; purified cruzain, Z-FR-AMC fluorescence, no detergent; Potency, µM, inactives show max response, negative = inhibition, most hits filed as inhibitors; 200,000 compounds, 2.3% hits; AID 1476;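 note: plate controls were enzyme without inhibitor for no effect and buffer without enzyme for full effect; nearly all actives have a fitted effect of over 40% in size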
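Purified cruzain at 1.5 nM, pre-incubated 15 min with compound at room temperature in 100 mM sodium acetate pH 5.5, 5 mM DTT, 0.00005% Triton X-100. Reaction started with 2 uM Z-FR-AMC; AMC fluorescence increase over 60 s gives rate.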
* hit, by the source's call. Calls come from the whole dose curve; as a rule, active = well fitted curve in the direction sought with a large enough effect; inconclusive = small, poorly fitted or top-dose-only effect, or another doubt; inactive = no such curve, though single readings can be large; an effect the other way counts as inactive or inconclusive. Potency is the fitted concentration of half-maximal effect.

Screening O=C(CN1CCSc2ccccc21)N1CCN(c2cccc(Cl)c2)CC1 returned Cruzain Triton -7% and Cruzain inh noDet -9%.
Screening Cc1ccc(S(=O)(=O)c2cn(CC(=O)Nc3cccc(Cl)c3)c3ccccc3c2=O)cc1 returned Cruzain Triton -2% and Cruzain inh noDet 32µM*.
`COc1cc2c(cc1NC(=O)C(C)Sc1cccc[n+]1[O-])oc1ccccc12` (configuration not stated) gave Cruzain Triton -24% and Cruzain inh noDet inconclusive.
`O=c1c(O)c(-c2ccccc2)oc2cc(O)cc(O)c12` gave Cruzain Triton -1% and Cruzain inh noDet -1%.
`O=S(=O)(c1ccccc1)c1nc(-c2ccc(Cl)cc2Cl)oc1N1CCCCCC1` gave Cruzain Triton -2% and Cruzain inh noDet 7%.
COc1ccc(COc2cc(-c3cccc(OC)c3)nc3ccc(NC(=O)c4ccc(OC)cc4)cc23)cc1 was read as Cruzain Triton 2% and Cruzain inh noDet 7.9µM*.
`O=C(c1ccncc1)N1CCC2(CC1)CN(c1ccncc1)C2` gave Cruzain Triton 2% and Cruzain inh noDet -4%.
Screening N#Cc1c(OCC(=O)c2ccccc2)nc2c(c1-c1ccco1)CCc1ccccc1-2 returned Cruzain Triton 14µM* and Cruzain inh noDet 7.9µM*.
`CC(C)CC(=O)Nc1nnc(S(=O)(=O)N(C)Cc2ccc(Cl)cc2)s1` gave Cruzain Triton -1% and Cruzain inh noDet -15%.
CCCCn1c(CCCNC(=O)c2cccc(C)c2)nc2ccccc21 was read as Cruzain Triton 1% and Cruzain inh noDet -1%.
For CC(=O)N1CC=C2C(C#N)=C(N)C(C#N)(C#N)C(CCc3ccccc3)C2C1 (configuration not stated) the results were Cruzain Triton -4% and Cruzain inh noDet 7%.
For CC(C)(C)C1CCc2oc3ccc(NS(=O)(=O)c4cc(Cl)ccc4Cl)cc3c2C1 (configuration not stated) the results were Cruzain Triton -2% and Cruzain inh noDet 4µM*.
CC(=O)Nc1cc(C(=O)OCC(=O)c2ccccc2)ccc1C was read as Cruzain Triton 1% and Cruzain inh noDet 3%.
CCOC(=O)c1ccccc1NC(=O)c1sc2ncn(CC)c(=O)c2c1C was read as Cruzain Triton -2% and Cruzain inh noDet -13%.
Screening CCOC(=O)c1c(NC(=O)C2c3ccccc3Oc3ccccc32)sc2c1CCC(CC)C2 (configuration not stated) returned Cruzain Triton -1% and Cruzain inh noDet 14%.
COc1cc(NC(=O)CN2C(=O)NC(C)(c3ccc4ccccc4c3)C2=O)c(C)cc1[N+](=O)[O-] (configuration not stated) was read as Cruzain Triton -8% and Cruzain inh noDet 20µM*.
CCC(C(=O)NC1CCCCC1)n1c(SCc2cccc(C)c2)nc2ccncc21 (configuration not stated) was read as Cruzain Triton 14µM* and Cruzain inh noDet inconclusive.
For O=C(COc1ccc2ccccc2c1)NNC(=O)Cc1ccccc1 the results were Cruzain Triton -4% and Cruzain inh noDet -2%.
`CCOC(=O)COc1nc(N(C)C)nc(N(C)C)n1` gave Cruzain Triton 12% and Cruzain inh noDet 4%.
For O=C(Nc1nc(=O)c2ccccc2s1)c1ccc(Cl)cc1 the results were Cruzain Triton -2% and Cruzain inh noDet 10µM*.
For Cc1ccc(C(=O)N/C(=C/c2cccc([N+](=O)[O-])c2)C(=O)NC(C)C)cc1 the results were Cruzain Triton 0% and Cruzain inh noDet -2%.
`O=C(Cc1cccs1)Nc1c(C(=O)Nc2ccc(F)cc2)oc2ccccc12` gave Cruzain Triton -1% and Cruzain inh noDet 5%.
`Cc1csc2nc(-c3ccc(NS(=O)(=O)c4cc(F)ccc4F)cc3)cn12` gave Cruzain Triton -4% and Cruzain inh noDet 32µM*.
Cc1ccc(-c2nc3sc(CCNS(=O)(=O)c4cc(F)ccc4F)c(C)n3n2)cc1 was read as Cruzain Triton -8% and Cruzain inh noDet 0%.
For Oc1ccc(CN2CCCc3ccccc32)c2cccnc12 the results were Cruzain Triton -6% and Cruzain inh noDet 25µM*.
O=C(COc1ccc2ccccc2c1)Nc1nc2ccccc2[nH]1 was read as Cruzain Triton 1% and Cruzain inh noDet 25µM*.
O=C(CSc1ccc(C(F)(F)F)cc1[N+](=O)[O-])Nc1ccc2ccccc2c1 was read as Cruzain Triton -4% and Cruzain inh noDet 13µM*.
For CCN(CC)CCNC(=O)CSc1nc2nc(C)c(Cc3ccccc3)c(C)n2n1 the results were Cruzain Triton -1% and Cruzain inh noDet -1%.
For CCOc1ccc(NC(=O)C2Cc3ccccc3N2C(=O)c2ccccc2)cc1 (configuration not stated) the results were Cruzain Triton -3% and Cruzain inh noDet -5%.
`Cc1ccc(CNC(=O)C2CCCN(Cc3nc(-c4cccc(C)c4)oc3C)C2)cc1` (configuration not stated) gave Cruzain Triton 10% and Cruzain inh noDet 24%.
COc1cc2c(cc1NC(=S)NC(=O)c1c(OC)cccc1OC)oc1ccccc12 was read as Cruzain Triton -4% and Cruzain inh noDet 6.3µM*.
For COC(=O)c1ccccc1NC(=O)c1cc(-c2ccc(Cl)cc2)on1 the results were Cruzain Triton -1% and Cruzain inh noDet 6%.
Screening O=C(COc1ccc2oc(-c3ccccc3)cc(=O)c2c1)Nc1ccccc1 returned Cruzain Triton -11% and Cruzain inh noDet 32µM*.
Screening COc1cccc(C2C3=C(N=c4s/c(=C\c5cccc(O)c5)c(=O)n42)c2ccccc2CC3)c1OC (configuration not stated) returned Cruzain Triton 0% and Cruzain inh noDet 10µM*.
For O=C(Nc1sc2c(c1C(=O)NCC1CCCO1)CCC2)c1cc(=O)c2ccccc2o1 (configuration not stated) the results were Cruzain Triton -2% and Cruzain inh noDet -4%.
Screening Cc1ccc(S(=O)(=O)N(CC(=O)Nc2ccc(Cl)c([N+](=O)[O-])c2)C2CCCCC2)cc1 returned Cruzain Triton -6% and Cruzain inh noDet 13µM*.
For Cc1noc(/C=C/c2cccs2)c1S(=O)(=O)N1CCC(C(=O)NCc2ccccc2Cl)CC1 the results were Cruzain Triton -5% and Cruzain inh noDet 13µM*.
Screening CN1C(=O)c2ccccc2Sc2ccc(NC(=O)c3ccc(C#N)cc3)cc21 returned Cruzain Triton -3% and Cruzain inh noDet 0%.
CCc1ccc(CNC(=O)c2cnc3sc(N4CCCCCC4)nn3c2=O)cc1 was read as Cruzain Triton 0% and Cruzain inh noDet -5%.
Cc1cc(N)ccc1N1CCCC1 was read as Cruzain Triton inconclusive and Cruzain inh noDet 16µM*.
For Cc1ccc(C(=O)c2sc(Nc3ccccc3)c(C#N)c2N)cc1 the results were Cruzain Triton -5% and Cruzain inh noDet 8%.
For O=C1/C(=C/c2cccc(F)c2)CSc2sccc21 the results were Cruzain Triton -2% and Cruzain inh noDet -2%.
`O=C(CSc1oc(-c2ccco2)nc1S(=O)(=O)c1ccc(Br)cc1)c1ccccc1` gave Cruzain Triton -4% and Cruzain inh noDet inconclusive.
`COc1ccc2oc(=O)c(-c3nc(-c4cc(OC)c(OC)c(OC)c4)no3)cc2c1` gave Cruzain Triton 0% and Cruzain inh noDet 15%.

Screening data from PubChem BioAssay.
